Inhibition data for one compound are collected here from ChEMBL document CHEMBL1961873, “Compounds: GSK PKIS; Assays: Nanosyn kinase panel” (2012).

For experiment [1], the target named is T1, Inhibitor of nuclear factor kappa-B kinase subunit epsilon (Homo sapiens) (UniProt Q14164).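 Note: reported values are averaged percent inhibition figures against human IKKε.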
T1 sequence (whole entry): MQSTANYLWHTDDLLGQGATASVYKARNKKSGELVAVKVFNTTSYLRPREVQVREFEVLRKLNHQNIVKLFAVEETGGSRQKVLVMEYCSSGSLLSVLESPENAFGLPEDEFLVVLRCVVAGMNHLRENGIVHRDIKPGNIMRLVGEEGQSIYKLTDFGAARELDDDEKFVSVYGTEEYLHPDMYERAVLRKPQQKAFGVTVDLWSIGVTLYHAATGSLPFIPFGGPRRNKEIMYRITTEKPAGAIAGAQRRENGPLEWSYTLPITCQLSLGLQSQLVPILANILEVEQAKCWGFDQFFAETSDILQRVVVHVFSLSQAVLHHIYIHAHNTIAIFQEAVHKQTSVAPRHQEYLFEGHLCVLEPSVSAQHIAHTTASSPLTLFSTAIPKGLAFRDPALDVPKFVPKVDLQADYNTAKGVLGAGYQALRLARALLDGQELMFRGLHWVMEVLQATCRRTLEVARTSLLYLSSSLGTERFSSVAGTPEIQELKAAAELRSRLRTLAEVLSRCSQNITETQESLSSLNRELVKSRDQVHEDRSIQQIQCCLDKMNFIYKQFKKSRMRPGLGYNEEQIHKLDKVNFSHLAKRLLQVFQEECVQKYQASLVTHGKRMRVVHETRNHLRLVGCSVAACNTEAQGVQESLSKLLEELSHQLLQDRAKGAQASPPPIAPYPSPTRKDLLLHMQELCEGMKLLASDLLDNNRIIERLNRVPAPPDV
The settings on record: at 1 µM.

Experiment [2] addresses T2, Serine/threonine-protein kinase Nek1 (Homo sapiens) (UniProt Q96PY6).
T2 sequence (whole entry): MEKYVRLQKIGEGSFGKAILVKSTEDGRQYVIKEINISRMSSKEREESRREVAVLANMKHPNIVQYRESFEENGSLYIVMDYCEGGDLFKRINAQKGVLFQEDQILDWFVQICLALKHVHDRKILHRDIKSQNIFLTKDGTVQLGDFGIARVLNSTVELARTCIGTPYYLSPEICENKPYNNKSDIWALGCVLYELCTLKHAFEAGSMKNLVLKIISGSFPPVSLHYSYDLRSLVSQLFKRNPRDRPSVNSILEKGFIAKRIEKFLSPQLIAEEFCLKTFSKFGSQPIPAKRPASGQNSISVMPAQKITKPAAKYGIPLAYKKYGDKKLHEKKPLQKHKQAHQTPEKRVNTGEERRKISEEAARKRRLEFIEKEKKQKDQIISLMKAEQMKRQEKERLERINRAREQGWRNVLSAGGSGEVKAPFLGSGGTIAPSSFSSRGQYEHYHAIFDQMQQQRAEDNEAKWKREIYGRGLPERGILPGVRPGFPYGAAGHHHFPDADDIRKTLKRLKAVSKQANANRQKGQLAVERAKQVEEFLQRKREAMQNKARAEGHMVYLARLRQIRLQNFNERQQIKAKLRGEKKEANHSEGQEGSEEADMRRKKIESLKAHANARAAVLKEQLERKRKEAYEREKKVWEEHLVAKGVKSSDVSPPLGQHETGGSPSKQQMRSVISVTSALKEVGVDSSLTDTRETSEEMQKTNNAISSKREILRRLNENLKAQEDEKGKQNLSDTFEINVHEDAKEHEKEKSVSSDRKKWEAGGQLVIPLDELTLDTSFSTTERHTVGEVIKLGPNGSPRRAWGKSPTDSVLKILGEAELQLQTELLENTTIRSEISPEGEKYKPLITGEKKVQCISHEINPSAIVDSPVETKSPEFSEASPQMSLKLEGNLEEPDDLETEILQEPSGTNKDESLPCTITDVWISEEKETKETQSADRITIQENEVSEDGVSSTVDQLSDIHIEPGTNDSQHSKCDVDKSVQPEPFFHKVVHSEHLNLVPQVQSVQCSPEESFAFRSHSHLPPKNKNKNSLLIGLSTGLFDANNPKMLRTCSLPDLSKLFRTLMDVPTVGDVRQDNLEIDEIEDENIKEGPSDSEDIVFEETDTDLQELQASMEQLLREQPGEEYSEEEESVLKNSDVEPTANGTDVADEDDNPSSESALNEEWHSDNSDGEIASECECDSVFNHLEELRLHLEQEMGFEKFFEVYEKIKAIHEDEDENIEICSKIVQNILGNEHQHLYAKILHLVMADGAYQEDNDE
The following applies: at 0.1 µM.

Experiment [3] has as its target T2, Serine/threonine-protein kinase Nek1 (Homo sapiens). The settings on record: at 1 µM.
For experiment [4], the target named is T3, Serine/threonine-protein kinase Nek2 (Homo sapiens) (UniProt P51955).
T3 sequence (whole entry): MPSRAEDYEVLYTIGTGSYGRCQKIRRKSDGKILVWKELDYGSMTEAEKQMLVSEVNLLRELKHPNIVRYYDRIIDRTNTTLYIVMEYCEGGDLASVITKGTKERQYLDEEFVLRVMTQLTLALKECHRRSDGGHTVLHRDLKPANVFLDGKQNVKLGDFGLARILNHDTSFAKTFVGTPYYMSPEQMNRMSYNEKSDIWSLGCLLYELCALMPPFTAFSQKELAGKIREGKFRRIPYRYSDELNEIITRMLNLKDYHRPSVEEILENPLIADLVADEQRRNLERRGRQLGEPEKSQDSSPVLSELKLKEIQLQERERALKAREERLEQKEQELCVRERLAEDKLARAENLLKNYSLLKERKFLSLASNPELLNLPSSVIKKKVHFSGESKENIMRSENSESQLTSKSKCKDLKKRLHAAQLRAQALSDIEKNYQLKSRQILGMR
The following applies: at 0.1 µM.

For experiment [5], the target named is T3, Serine/threonine-protein kinase Nek2 (Homo sapiens). The following applies: at 1 µM.
Experiment [6] has as its target Serine/threonine-protein kinase Nek6 (Homo sapiens) (UniProt Q9HC98). The settings on record: at 0.1 µM.
For experiment [7] the target is unchanged. The following applies: at 1 µM.
Experiment [8] concerns the target Serine/threonine-protein kinase Nek7 (Homo sapiens) (UniProt Q8TDX7). The following applies: at 0.1 µM.
Experiment [9] shares this target. The settings on record: at 1 µM.
Experiment [10] deals with T4, Serine/threonine-protein kinase Nek9 (Homo sapiens) (UniProt Q8TD19).
T4 sequence (whole entry): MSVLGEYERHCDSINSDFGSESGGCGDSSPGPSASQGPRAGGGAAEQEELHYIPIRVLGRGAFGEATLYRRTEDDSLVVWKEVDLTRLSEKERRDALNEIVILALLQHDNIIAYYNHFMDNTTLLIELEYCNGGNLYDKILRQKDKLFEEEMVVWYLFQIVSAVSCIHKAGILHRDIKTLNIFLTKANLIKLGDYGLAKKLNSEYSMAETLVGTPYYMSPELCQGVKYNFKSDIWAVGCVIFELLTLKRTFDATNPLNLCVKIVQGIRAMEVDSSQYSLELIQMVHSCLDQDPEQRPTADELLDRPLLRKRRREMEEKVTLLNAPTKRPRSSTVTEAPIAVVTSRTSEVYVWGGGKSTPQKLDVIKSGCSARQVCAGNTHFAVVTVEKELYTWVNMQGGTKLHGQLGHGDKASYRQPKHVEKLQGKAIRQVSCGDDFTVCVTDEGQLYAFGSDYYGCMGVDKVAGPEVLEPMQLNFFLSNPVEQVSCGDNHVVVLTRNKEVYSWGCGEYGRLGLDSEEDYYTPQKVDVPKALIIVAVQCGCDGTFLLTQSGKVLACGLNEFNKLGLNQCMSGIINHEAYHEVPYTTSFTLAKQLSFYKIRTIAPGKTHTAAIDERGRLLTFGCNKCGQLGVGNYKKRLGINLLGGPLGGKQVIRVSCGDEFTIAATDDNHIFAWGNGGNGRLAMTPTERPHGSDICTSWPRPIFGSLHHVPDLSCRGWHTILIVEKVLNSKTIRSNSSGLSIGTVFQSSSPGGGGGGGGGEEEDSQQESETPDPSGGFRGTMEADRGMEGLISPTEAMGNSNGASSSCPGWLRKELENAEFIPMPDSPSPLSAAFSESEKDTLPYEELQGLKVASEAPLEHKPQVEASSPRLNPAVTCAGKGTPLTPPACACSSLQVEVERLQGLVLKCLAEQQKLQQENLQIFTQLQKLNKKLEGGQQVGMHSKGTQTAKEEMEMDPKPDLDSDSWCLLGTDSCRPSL
The following applies: at 0.1 µM.

Experiment [11] concerns the target T4, Serine/threonine-protein kinase Nek9 (Homo sapiens). The settings on record: at 1 µM.
Experiment [12] concerns the target Serine/threonine-protein kinase PLK1 (Homo sapiens) (UniProt P53350). The settings on record: at 0.1 µM.
The target is the same in experiment [13]. The following applies: at 1 µM.
Experiment [14] has as its target T5, Dual specificity protein kinase TTK (Homo sapiens) (UniProt P33981).
T5 sequence (whole entry): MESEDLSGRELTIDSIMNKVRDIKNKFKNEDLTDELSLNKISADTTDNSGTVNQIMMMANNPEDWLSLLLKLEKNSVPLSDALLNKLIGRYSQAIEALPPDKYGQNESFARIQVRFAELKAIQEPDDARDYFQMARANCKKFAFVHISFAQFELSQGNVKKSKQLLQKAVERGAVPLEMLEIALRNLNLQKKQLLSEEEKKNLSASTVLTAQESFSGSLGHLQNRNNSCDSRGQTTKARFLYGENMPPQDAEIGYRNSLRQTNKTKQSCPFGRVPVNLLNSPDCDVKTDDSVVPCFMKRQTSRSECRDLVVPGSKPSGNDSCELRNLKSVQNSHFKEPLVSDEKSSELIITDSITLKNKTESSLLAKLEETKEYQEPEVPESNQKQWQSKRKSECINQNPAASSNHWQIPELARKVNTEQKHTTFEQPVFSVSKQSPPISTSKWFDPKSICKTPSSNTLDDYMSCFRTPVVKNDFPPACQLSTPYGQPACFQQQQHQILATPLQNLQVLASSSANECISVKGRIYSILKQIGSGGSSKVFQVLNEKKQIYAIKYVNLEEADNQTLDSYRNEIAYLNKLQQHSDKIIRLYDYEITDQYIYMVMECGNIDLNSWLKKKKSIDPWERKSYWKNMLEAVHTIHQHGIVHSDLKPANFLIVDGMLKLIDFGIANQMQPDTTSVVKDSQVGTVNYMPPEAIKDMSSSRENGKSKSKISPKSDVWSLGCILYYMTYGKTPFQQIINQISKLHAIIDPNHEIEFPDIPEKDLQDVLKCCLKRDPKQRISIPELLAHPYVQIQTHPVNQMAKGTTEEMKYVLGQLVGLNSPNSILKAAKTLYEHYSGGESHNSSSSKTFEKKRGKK
The following applies: at 0.1 µM.

Experiment [15] has as its system T6, Receptor-type tyrosine-protein kinase FLT3 (Homo sapiens), P36888 [D835Y].
T6 sequence (whole entry): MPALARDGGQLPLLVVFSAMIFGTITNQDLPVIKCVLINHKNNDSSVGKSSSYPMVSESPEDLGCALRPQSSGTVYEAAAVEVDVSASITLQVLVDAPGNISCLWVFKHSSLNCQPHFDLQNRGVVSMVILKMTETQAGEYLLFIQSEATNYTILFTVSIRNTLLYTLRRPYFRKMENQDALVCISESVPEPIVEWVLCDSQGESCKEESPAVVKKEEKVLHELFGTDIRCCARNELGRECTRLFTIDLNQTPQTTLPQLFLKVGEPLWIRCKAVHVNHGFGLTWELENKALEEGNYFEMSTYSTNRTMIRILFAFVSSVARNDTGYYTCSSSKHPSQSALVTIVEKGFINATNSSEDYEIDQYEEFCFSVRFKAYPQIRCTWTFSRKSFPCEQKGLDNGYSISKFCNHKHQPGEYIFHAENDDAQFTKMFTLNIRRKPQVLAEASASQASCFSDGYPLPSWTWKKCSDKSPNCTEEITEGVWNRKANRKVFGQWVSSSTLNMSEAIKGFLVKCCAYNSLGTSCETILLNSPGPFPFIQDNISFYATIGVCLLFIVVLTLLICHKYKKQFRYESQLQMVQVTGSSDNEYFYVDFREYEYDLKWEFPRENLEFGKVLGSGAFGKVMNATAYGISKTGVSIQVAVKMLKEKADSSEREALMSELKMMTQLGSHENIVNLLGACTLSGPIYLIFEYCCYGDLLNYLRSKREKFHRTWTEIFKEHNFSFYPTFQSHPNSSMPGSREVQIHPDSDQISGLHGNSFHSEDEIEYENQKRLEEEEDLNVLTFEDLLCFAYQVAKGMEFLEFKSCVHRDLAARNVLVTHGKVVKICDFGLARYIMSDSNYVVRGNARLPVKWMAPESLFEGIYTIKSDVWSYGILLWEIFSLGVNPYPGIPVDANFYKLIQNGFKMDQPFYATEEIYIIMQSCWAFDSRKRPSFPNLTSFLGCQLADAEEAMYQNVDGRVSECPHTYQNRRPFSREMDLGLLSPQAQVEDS
The following applies: at 1 µM.

Experiment [16] addresses Vascular endothelial growth factor receptor 3 (Homo sapiens) (UniProt P35916). The settings on record: at 0.1 µM.
Experiment [17] shares this target. The following applies: at 1 µM.
For experiment [18], the target named is Macrophage colony-stimulating factor 1 receptor (Homo sapiens) (UniProt P07333). The settings on record: at 0.1 µM.
For experiment [19] the target is unchanged. The following applies: at 1 µM.
The target in experiment [20] is Tyrosine-protein kinase Fyn (Homo sapiens) (UniProt P06241). The settings on record: at 0.1 µM.

SMILES strings stand for the structures.

One may read the inhibition as the drop in the measured response relative to a control, in per cent.

Macrophage colony-stimulating factor 1 receptor (Homo sapiens), sequence (P07333 whole entry): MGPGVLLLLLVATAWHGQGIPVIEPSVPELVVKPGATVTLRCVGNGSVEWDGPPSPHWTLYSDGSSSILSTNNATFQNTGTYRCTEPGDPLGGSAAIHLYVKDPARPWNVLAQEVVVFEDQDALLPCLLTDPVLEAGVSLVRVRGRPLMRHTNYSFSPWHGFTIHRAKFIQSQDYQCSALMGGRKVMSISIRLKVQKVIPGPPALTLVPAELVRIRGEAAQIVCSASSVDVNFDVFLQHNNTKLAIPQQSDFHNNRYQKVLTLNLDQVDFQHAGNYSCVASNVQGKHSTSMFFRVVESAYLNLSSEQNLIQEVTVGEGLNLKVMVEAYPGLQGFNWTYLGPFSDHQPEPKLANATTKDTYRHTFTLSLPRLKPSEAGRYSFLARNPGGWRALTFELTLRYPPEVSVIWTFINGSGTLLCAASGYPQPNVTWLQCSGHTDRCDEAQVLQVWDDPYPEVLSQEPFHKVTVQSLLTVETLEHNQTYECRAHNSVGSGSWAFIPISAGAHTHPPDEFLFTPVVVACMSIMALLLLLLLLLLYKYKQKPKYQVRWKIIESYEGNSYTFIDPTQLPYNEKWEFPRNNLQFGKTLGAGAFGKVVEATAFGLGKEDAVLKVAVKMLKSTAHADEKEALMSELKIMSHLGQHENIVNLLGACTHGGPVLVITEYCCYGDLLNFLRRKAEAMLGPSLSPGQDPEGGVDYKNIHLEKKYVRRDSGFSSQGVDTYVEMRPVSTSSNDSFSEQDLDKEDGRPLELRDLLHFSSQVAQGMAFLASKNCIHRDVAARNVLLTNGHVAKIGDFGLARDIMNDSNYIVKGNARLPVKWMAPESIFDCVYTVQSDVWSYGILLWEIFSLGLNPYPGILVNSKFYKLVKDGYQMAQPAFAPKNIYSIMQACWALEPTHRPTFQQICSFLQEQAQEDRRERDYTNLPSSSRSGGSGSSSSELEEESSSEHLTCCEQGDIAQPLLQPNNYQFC
Vascular endothelial growth factor receptor 3 (Homo sapiens), sequence (P35916 whole entry): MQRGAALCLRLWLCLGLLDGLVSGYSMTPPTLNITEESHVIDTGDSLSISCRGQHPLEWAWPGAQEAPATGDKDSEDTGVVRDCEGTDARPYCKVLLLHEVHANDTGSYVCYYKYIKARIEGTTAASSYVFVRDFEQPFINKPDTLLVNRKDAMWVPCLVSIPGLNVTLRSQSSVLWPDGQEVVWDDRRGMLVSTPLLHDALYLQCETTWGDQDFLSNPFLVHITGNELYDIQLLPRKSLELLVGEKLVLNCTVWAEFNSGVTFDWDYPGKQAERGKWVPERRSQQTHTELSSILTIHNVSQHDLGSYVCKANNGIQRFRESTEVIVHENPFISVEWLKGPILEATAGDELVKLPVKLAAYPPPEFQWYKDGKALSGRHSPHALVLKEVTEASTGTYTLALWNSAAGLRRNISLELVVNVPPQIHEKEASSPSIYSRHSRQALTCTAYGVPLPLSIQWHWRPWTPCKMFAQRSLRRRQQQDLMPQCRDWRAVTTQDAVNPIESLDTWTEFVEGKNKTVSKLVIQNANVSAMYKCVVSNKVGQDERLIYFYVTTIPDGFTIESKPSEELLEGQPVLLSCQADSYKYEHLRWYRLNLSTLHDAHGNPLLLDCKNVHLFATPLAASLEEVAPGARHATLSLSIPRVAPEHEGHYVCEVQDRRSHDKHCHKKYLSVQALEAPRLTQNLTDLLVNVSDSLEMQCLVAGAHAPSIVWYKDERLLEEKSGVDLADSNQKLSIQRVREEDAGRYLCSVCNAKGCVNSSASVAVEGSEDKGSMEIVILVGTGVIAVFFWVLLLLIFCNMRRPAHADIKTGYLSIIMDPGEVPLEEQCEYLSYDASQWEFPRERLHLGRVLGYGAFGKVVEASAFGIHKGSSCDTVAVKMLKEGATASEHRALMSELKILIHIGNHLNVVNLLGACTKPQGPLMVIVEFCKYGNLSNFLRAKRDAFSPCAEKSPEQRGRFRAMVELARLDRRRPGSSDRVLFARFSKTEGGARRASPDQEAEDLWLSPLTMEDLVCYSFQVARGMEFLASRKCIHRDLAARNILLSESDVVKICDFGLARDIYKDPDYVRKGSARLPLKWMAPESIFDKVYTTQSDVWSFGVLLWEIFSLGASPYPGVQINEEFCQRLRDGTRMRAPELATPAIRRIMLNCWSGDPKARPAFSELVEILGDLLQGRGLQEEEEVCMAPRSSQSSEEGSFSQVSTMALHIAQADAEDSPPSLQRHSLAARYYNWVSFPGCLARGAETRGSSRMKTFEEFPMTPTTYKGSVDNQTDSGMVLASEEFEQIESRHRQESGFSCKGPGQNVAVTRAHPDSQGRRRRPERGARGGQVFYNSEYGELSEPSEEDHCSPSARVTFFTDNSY
Serine/threonine-protein kinase Nek6 (Homo sapiens), sequence (Q9HC98 whole entry): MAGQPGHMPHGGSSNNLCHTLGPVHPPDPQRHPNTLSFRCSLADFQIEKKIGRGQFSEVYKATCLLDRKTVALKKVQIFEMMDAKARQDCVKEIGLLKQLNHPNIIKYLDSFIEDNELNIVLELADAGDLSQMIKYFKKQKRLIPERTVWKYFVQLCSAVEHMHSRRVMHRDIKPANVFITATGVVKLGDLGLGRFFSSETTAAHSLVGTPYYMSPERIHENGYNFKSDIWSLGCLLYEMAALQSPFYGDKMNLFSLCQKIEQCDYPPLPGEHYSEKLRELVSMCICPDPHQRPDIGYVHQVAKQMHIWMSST
Serine/threonine-protein kinase PLK1 (Homo sapiens), sequence (P53350 whole entry): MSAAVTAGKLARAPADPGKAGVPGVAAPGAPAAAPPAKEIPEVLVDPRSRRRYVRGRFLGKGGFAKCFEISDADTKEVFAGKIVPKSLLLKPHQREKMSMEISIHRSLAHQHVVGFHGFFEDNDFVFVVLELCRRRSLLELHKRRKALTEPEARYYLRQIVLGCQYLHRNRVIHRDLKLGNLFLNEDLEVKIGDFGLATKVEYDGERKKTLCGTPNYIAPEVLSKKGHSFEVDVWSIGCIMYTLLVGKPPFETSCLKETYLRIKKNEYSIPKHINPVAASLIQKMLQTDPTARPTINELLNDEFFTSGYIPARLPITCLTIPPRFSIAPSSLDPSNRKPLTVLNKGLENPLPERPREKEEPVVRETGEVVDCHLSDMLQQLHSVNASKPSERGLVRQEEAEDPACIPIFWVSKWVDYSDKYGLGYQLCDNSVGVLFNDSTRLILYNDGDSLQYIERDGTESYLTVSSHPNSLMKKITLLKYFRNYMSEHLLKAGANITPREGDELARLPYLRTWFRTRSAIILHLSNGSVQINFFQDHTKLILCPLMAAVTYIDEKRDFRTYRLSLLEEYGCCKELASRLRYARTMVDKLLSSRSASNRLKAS
Serine/threonine-protein kinase Nek7 (Homo sapiens), sequence (Q8TDX7 whole entry, looked up): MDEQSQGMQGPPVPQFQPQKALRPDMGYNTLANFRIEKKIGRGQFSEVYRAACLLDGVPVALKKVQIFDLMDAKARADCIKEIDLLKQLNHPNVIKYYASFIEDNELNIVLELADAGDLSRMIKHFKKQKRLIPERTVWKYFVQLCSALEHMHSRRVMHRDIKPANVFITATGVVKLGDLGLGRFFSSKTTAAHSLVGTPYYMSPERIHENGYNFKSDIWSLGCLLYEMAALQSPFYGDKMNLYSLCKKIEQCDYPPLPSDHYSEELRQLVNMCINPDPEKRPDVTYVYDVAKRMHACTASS
Tyrosine-protein kinase Fyn (Homo sapiens), sequence (P06241 2-537 limits assumed): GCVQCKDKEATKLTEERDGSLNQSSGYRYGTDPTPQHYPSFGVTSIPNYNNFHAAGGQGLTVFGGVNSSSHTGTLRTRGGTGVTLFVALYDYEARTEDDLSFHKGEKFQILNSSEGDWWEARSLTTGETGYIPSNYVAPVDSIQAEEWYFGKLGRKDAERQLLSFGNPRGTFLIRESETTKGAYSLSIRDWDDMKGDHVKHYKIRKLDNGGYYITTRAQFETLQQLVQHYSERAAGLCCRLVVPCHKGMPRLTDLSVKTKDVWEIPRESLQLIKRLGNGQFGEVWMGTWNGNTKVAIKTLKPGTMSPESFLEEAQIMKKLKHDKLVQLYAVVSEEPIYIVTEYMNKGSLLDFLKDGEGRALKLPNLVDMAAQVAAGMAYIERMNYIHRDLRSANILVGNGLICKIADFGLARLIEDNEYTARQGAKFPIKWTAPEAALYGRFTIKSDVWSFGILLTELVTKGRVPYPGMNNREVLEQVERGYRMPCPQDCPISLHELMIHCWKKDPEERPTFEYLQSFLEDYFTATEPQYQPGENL

For the compound `NS(=O)(=O)c1cccc(Nc2cc(-c3ccc(F)cc3)n[nH]2)c1`, the inhibition in experiment [1] worked out at 8.08%; in experiment [2], 1.79%; in experiment [3], 3.87%; in experiment [4] it was 4.43%; in experiment [5] it was 6.1%; in experiment [6], 2.48%. Besides, the inhibition came to 6.59% in [7]; 4.33% in experiment [8]; 4.76% in experiment [9]; 10.6% in experiment [10]; 9.48% in experiment [11]; 3.38% in [12]. The inhibition in experiment [13] was 3.33%; in [14], 5.88%; in [15], 13.9%; in experiment [16], -0.78%; in experiment [17] it was 2.02%; in experiment [18], 3.25%. For the same compound, the inhibition in experiment [19] is 16.6%; in experiment [20] it was 1.7%.
